Records with an inconclusive call do not appear. Active and inactive are the calls of the source. Unless noted, the call rests on the fitted dose curve; in most records, active means well fitted curve in the direction sought with a large enough effect; inconclusive means small, poorly fitted or top-dose-only effect, or another doubt; inactive means no such curve, though single readings can be large; an effect the other way counts as inactive or inconclusive.

The source of these data is PubChem BioAssay (NCATS).

Experiment [1] concerns the target Luciferin 4-monooxygenase (Photinus pyralis) (UniProt P08659). Kind of experiment: Biochemical firefly luciferase enzyme assay for NPC (AID 624030).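 Further: purified P. pyralis luciferase at 10 nM with luciferin and ATP substrate; 0% = DMSO and -100% = full luciferase inhibition by PTC124 control; nearly all actives have a fitted effect of over 70% in size.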 Summed up: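 Direct inhibition of firefly luciferase enzyme (10 nM final, 50 mM Tris Acetate) assessed by luminescence within 5 minutes. Percent activity scaled between DMSO and PTC124 positive control, with concentration-effect curves classified by fit quality and response.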

Experiment [2] in a line: qHTS Assay for Identifying Gametocytocidal Compounds (AID 743244).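 Further: on the % scale 0 is the no-effect control and ±100 the full control effect; actives lower the fluorescent signal which means gametocytes are killed.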 The following applies: P. falciparum 3D7 stage III-V gametocytes, alamarBlue, 72 h; max response: stronger effect = lower value. Summed up: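 P. falciparum 3D7 stage III–V gametocytes (20,000 cells/well) were exposed to compounds for 72 h at 37 °C, 5% CO2. AlamarBlue was then added for 24 h; decreased resorufin fluorescence (Ex 525/Em 598 nm) indicated loss of viability.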
In general terms: qHTS replaces the single test concentration by a dilution series.

The nature of experiment [3]: P-glycoprotein substrates identified in KB-8-5-11 adenocarcinoma cell line, qHTS therapeutic library screen (AID 1346987). Further: on the % scale 0 is the no-effect control and ±100 the full control effect; nearly all actives have a fitted effect of over 65% in size. Summed up: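 In this qHTS, P-gp-rich KB-8-5-11 cells received library compounds across a concentration range. Viability was quantified by luminescence after 72 h at 37 degree C.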
For experiment [4], the system named is KB-3-1. Kind of experiment: Cytotoxic Profiling of Annotated Libraries Using Quantitative High-Throughput Screening (AID 1296008). Further: on the % scale 0 is the no-effect control and ±100 the full control effect; nearly all actives have a fitted effect of over 60% in size. The following applies: Five cell lines viability, CellTiter-Glo ATP luminescence, 48-72 h; max response: stronger effect = lower value. Summed up: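 Cytotoxicity was measured as CellTiter-Glo ATP luminescence, read after 10 min at room temperature. Compound treatment of the cells lasted 48 or 72 hr at 37 degrees Celsius in a qHTS format.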
(In ATP-based viability assays light output follows the ATP content of the culture.)

For experiment [5], the system named is astro. Kind of experiment: Drug repurposing screens with cells derived from glioblastoma tumor samples (AID 1345199). Further: on the % scale 0 is the no-effect control and ±100 the full control effect; nearly all actives have a fitted effect of over 40% in size. The following applies: viability, ATP luminescence, 48 h; series mostly up to 45.9 µM. The method in brief:
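Primary testing used CD133+ neurospheres from four GBM patients, seven concentrations, 48 h exposure and ATP-based viability; confirmation added three slower-growing patient lines.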

Experiment [6] is described as follows: qHTS for Inhibitors of the Functional Ribonucleoprotein Complex (vRNP) of Lassa (LASV) Arenavirus: LASV Primary Screen - GLuc reporter signal (AID 1347082; calls by dose curve; tested in HEK293 reporter line; further: on the % scale 0 is the no-effect control and ±100 the full control effect; nearly all actives have a fitted effect of over 60% in size).
The nature of experiment [7]: qHTS for Inhibitors of the Functional Ribonucleoprotein Complex (vRNP) of Lassa (LASV) Arenavirus: Viability assay - alamar blue signal for LASV Primary Screen (AID 1347083; calls by dose curve; tested in HEK293 reporter line; further: on the % scale 0 is the no-effect control and ±100 the full control effect; nearly all actives have a fitted effect of over 80% in size).
Experiment [8] in a line: qHTS for Inhibitors of the Functional Ribonucleoprotein Complex (vRNP) of Lymphocytic Choriomeningitis Arenaviruses (LCMV): Viability assay - alamar blue signal for LCMV Primary Screen (AID 1347085; calls by dose curve; tested in HEK293 reporter line; further: on the % scale 0 is the no-effect control and ±100 the full control effect; nearly all actives have a fitted effect of over 80% in size).
Experiment [9] deals with Nucleoprotein (Lymphocytic choriomeningitis virus (strain Armstrong)) (UniProt P09992). The experiment is described as follows: qHTS for Inhibitors of the Functional Ribonucleoprotein Complex (vRNP) of Lymphocytic Choriomeningitis Arenaviruses (LCMV): LCMV Primary Screen - GLuc reporter signal (AID 1347086; calls by dose curve; further: on the % scale 0 is the no-effect control and ±100 the full control effect; nearly all actives have a fitted effect of over 70% in size).
Chain of Nucleoprotein (Lymphocytic choriomeningitis virus (strain Armstrong)) (P09992 whole entry, looked up): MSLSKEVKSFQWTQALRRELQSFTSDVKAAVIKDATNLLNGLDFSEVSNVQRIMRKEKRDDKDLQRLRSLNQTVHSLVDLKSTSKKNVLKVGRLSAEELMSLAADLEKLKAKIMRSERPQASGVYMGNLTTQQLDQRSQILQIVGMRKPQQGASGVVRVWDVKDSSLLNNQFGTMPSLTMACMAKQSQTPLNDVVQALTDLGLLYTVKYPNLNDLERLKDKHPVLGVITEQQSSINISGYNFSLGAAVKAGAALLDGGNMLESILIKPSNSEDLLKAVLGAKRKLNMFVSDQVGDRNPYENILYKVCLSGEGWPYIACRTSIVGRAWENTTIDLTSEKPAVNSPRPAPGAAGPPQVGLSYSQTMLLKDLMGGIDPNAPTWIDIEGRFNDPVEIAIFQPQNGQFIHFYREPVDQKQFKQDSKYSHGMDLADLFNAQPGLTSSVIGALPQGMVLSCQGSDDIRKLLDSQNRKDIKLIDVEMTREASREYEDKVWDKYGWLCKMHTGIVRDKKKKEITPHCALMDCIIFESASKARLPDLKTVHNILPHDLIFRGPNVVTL
Experiment [10] in a line: Primary qHTS for inhibitors of SARS-S pseudo-typed particle cell entry (AID 1479145; calls by dose curve; further: nearly all actives have a fitted effect of over 45% in size).
Experiment [11] can be described thus: Primary qHTS for Huh7 cytotoxicity: counterscreen for inhibitors of MERS-S pseudotyped particle cell entry (AID 1479147; calls by dose curve). The following applies: outcome: dose series up to 57.1 µM unless noted.
Experiment [12] in a line: Primary qHTS for inhibitors of MERS-S pseudo-typed particle cell entry (AID 1479149; calls by dose curve; further: nearly all actives have a fitted effect of over 60% in size).
A short description of experiment [13]: Primary qHTS for Vero E6 cytotoxicity: counterscreen for inhibitors of SARS-S pseudo-typed particle cell entry (AID 1479150; calls by dose curve). The following applies: outcome: dose series up to 57.1 µM unless noted.
The nature of experiment [14]: Cytotoxicity counterscreen for inhibitors of SARS-CoV-2 cell entry (AID 1645845; calls by dose curve; further: nearly all actives have a fitted effect of over 50% in size). The method in brief:
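ATP-content luminescence (ATPLite 1step, 15 min RT) read after 48 h compound exposure of Expi293F cells stably expressing human ACE2; normalized to cells-only wells and media-only wells.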

A short description of experiment [15]: Primary qHTS to identify inhibitors of SARS-CoV-2 cell entry (AID 1645846; calls by dose curve; further: nearly all actives have a fitted effect of over 45% in size). The following applies: activity change, negative = inhibition: at 57.1 µM (top of the series) unless noted. The method in brief:
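Luminescence readout (Bright-Glo luciferase) 48 h after pseudoparticle addition. HEK293-ACE2 cells, 1500/well; compound pre-incubation 1 h; Normalized to spike PP and bald PP.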

Experiment [16] concerns the target Glutathione peroxidase 1 (Homo sapiens) (UniProt P07203). The experiment is described as follows: Primary qHTS Assay for Inhibitors of Recombinant Selenoprotein Glutathione Peroxidase 1 (GPX1) (AID 1845191). Further: on the % scale 0 is the no-effect control and ±100 the full control effect; nearly all actives have a fitted effect of over 65% in size. The method in brief: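 NADPH consumption tracked by fluorescence at 340/450 nm between t=0 and t=15 min, room temperature. Final mix: 10 nM GPX1, 100 nM glutathione reductase, 1 mM GSH, 0.5 mM NADPH, 0.5 mM cumene hydroperoxide, 0.01% BSA; 30 min compound–enzyme preincubation.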

For experiment [17], the target named is Phospholipid hydroperoxide glutathione peroxidase GPX4 (Homo sapiens) (UniProt P36969). The experiment is described as follows: Primary qHTS Assay for Inhibitors of Recombinant Selenoprotein Glutathione Peroxidase 4 (GPX4) (AID 1845192). Further: nearly all actives have a fitted effect of over 65% in size. The method in brief: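 NADPH consumption followed by fluorescence at 340/450 nm, t=0 and after 15 min at room temperature. Reaction started with cumene hydroperoxide (0.5 mM final) after 30 min compound–GPX4 preincubation; final 200 nM GPX4, 100 nM GR, 1 mM GSH, 0.5 mM NADPH.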
Chain of Phospholipid hydroperoxide glutathione peroxidase GPX4 (Homo sapiens) (P36969 whole entry, looked up): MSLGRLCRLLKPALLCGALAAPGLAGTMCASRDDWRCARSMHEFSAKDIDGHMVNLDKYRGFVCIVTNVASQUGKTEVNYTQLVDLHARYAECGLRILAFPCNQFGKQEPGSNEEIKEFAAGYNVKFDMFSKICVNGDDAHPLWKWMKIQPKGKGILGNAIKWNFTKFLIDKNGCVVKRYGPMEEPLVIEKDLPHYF

Chain of Glutathione peroxidase 1 (Homo sapiens) (P07203 whole entry, looked up): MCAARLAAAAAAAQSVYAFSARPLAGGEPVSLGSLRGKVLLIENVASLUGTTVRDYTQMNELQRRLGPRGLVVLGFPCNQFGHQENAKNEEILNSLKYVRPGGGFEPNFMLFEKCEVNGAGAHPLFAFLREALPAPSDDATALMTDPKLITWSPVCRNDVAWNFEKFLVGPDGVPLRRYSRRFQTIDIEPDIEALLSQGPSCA
Chain of Luciferin 4-monooxygenase (Photinus pyralis) (P08659 whole entry, looked up): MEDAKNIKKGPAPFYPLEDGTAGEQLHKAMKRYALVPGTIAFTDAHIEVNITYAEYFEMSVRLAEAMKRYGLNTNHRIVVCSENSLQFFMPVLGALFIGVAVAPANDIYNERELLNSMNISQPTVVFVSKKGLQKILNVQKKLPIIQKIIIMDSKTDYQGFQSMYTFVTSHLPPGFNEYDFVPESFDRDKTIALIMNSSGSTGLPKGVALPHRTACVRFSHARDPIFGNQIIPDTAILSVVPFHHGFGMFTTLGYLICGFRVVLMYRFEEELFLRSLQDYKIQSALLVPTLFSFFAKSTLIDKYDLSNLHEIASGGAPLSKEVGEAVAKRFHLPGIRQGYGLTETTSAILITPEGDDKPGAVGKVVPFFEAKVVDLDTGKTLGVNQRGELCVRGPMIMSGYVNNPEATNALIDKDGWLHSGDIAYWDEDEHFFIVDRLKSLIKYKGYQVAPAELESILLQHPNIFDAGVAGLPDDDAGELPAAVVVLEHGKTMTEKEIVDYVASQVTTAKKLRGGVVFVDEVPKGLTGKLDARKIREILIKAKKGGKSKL

Take `COc1ccc(OC)c(C[C@H](C)N)c1`: the Potency result in [1], in [3] and in experiment [5] was “inactive” throughout. The values for the max response in [2] and in experiment [4] were -1.24% (inactive) and 4.2% (inactive), respectively.

`COC(=O)[C@H]1[C@@H](OC(=O)c2ccccc2)C[C@@H]2CC[C@H]1N2C`: the max response in experiment [2] is -15.4% (inactive); in experiment [4] it was 1.68% (inactive). For the same compound, the Potency entry in experiment [3], in experiment [6], in experiment [7], in [8], in [9] and in experiment [10] was “inactive” throughout. Besides, the Potency entry in experiment [12], in [14], in [16], in experiment [17] and in experiment [5] was “inactive” each time. For the same compound, the outcome in experiment [11] and in experiment [13] was “inactive [at 114 µM]” in each case. Besides, the activity change, negative = inhibition in experiment [15] is -14.7% [at 114 µM].
